# PMC5540273 (PLoS ONE, 2017)
# Columns and labels:
# Conditions in all cases: concentration: 1 μM,replicates: in singlicate; n = 1
# SNARK = tested on: T1, SNARK
# T1 construct: gene NUAK2
# SNRK = tested on: SNRK
# SRC = tested on: SRC
# SRMS = tested on: SRMS
# SRPK1 = tested on: SRPK1
# SRPK2 = tested on: SRPK2
# SRPK3 = tested on: SRPK3
# STK16 = tested on: STK16
# STK33 = tested on: STK33
# STK35 = tested on: STK35
# STK36 = tested on: STK36
# STK39 = tested on: STK39
# SYK = tested on: SYK
# SgK110 = tested on: SgK110
# TAK1 = tested on: T2, TAK1
# T2 construct: gene MAP3K7
# TAOK1 = tested on: TAOK1
# TAOK2 = tested on: TAOK2
# TAOK3 = tested on: TAOK3
# TBK1 = tested on: TBK1
# TEC = tested on: TEC
# 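Note: KINOMEscan kinase panel screen.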
SMILES,%Inh (SNARK) [%],%Inh (SNRK) [%],%Inh (SRC) [%],%Inh (SRMS) [%],%Inh (SRPK1) [%],%Inh (SRPK2) [%],%Inh (SRPK3) [%],%Inh (STK16) [%],%Inh (STK33) [%],%Inh (STK35) [%],%Inh (STK36) [%],%Inh (STK39) [%],%Inh (SYK) [%],%Inh (SgK110) [%],%Inh (TAK1) [%],%Inh (TAOK1) [%],%Inh (TAOK2) [%],%Inh (TAOK3) [%],%Inh (TBK1) [%],%Inh (TEC) [%]
CCn1c(-c2nonc2N)nc2cncc(CNC3CCNCC3)c21.Cl [SB-747651],13,0,0,0,23,0,0,15,0,0,0,24,21,2,0,0,1,0,7,2
O=C(NCC1CC1)c1ccc(-c2cc(C(=O)NC3CC3)ccc2F)cc1 [GW810445],0,0,9,2,0,0,0,4,0,0,0,15,17,51,4,0,0,0,26,2
COc1ccc(Nc2nccc(N3CCC(NC(=O)c4cccc(C#N)c4)C3)n2)cc1 (centres unmarked) [GSK1379730],0,0,19,0,36,0,0,2,10,0,0,0,19,0,0,0,0,0,0,0
NC(=O)Nc1sc(-c2ccc(F)cc2)cc1C(N)=O [GW789449],75,6,55,18,81,35,90.6,26,0,0,0,0,32,0,75,61,41,3,41,1
OCCn1cc(-c2cnc3nnn(Cc4ccc5ncccc5c4)c3n2)cn1,0,0,0,0,0,4,0,0,0,0,0,0,0,0,12,0,0,0,0,0
CN(c1ccccc1CNc1nc(Nc2ccc3c(c2)CC(=O)N3)ncc1C(F)(F)F)S(C)(=O)=O,93.4,0,70,0,46,0,39,99.9,68,0,8,0,86,0,76,92.7,6,86,48,0
Cc1ccc(Nc2ccnc(Nc3ccc4c(c3)CS(=O)(=O)C4)n2)cc1O.Cl [GW579362],52,6,99.9,87,99.2,18,83,98.5,89,22,92.2,17,93.2,0,99.5,81,30,47,90,83
Cn1ccc2ncnc(Oc3ccc(NC(=O)Nc4cc(C(C)(C)C)on4)c(Cl)c3)c21,0,13,44,0,80,0,0,2,64,30,0,23,0,27,81,0,0,0,28,9
COc1cc2nccc(Nc3ccc(Oc4ccccc4)cc3)c2cc1OC.Cl [GI261656],0,0,47,99.9,31,21,0,0,0,24,0,1,0,0,0,0,0,0,13,92.8
COC(=O)c1cccc(NC(=O)NC2CCN(c3ccnc(NCc4ccc(F)cc4)n3)CC2)c1 [GSK1379860],0,0,0,0,61,0,0,0,0,0,0,0,25,0,0,0,0,0,0,15
O=C(Nc1n[nH]c2cc(-c3ccco3)ccc12)C1CC1 [SB-737447],11,9,0,3,62,0,66,49,0,0,0,5,19,0,11,65,5,12,25,2
Cc1nnc(-c2ccc3occ(-c4ccc(S(C)=O)cc4)c3n2)o1 (centres unmarked),0,0,0,0,0,0,0,11,0,45,0,0,0,3,0,0,0,0,30,0
CCNCC(Cc1ccccc1)NC(=O)c1cc(Br)c(-c2ccnc3[nH]ccc23)s1.Cl.Cl (centres unmarked) [GSK1383280],93.1,0,14,0,56,0,0,51,95.9,0,0,0,0,79,19,54,0,15,26,0
Cc1ccc(CC(=O)N2CCc3cc(-c4cn(C)c5ncnc(N)c45)ccc32)cc1 [GSK2634758],37,8,0,6,13,31,10,100,0,5,3,1,33,0,17,0,0,0,4,0
CC(C)S(=O)(=O)N1CCN(Cc2ccc3c(c2)nc(NC(=O)c2ccsc2)n3C[C@H](O)c2ccccc2)CC1 [GW635815],23,0,96.3,1,0,0,0,83,60,0,0,10,78,0,79,0,0,0,50,0
Cl.Nc1n[nH]c2cc(-c3ccccn3)ccc12 [GSK2189892],18,0,0,0,0,0,0,22,0,0,0,0,7,0,2,0,0,0,6,0
CCOC(=O)N1CCC(n2cnc(-c3ccc(F)cc3)c2-c2ccnc(N)n2)CC1 [SB-219952],0,10,0,0,9,0,28,6,0,38,47,46,13,0,42,0,3,0,16,0
NC(=O)c1ccc(-c2cc3ncnc(SCC(=O)O)c3s2)cc1,0,0,0,0,0,0,0,54,0,0,0,0,0,0,0,0,0,0,8,0
CC(=O)Nc1nc2cnc(Nc3cc(NC(=O)c4cccc(CC(C)(C)C#N)c4)ccc3C)nc2s1,0,17,56,0,46,0,9,25,0,0,8,22,0,0,41,0,0,0,12,7
